“And” between values parts separate entries of the source, which are not always exact repeats. Equal entries are not always repeated. Inconclusive results are not listed. A structure can be active in one record and inactive in another. The source made the active and inactive calls. Unless noted, the call rests on the fitted dose curve; in most records, active means well fitted curve in the direction sought with a large enough effect in the repeat runs; inconclusive means weak or mixed curves; inactive means no such curve, though single readings can be large; an effect the other way counts as inactive or inconclusive.

The target in assay [1] is Thyrotropin receptor (Homo sapiens) (UniProt P16473). Briefly: qHTS assay to identify small molecule agonists of the thyroid stimulating hormone receptor (TSHR) signaling pathway (AID 1224843; calls by dose curve; further: nearly all actives have a fitted effect of over 45% in size). The method in brief:
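TSHR-HEK293 cells in agonist mode, 30 min room-temperature step, then cAMP measured by competitive HTRF (cAMP-d2 with anti-cAMP cryptate) after 1 h at room temperature. Tested at 15 concentrations in triplicate.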
On the technique in general: In qHTS, concentration-response curves come from the screen itself.

Assay [2] is described as follows: qHTS assay to identify small molecule agonists of the hypoxia (HIF-1) signaling pathway - cell viability counter screen (AID 1224844; calls by dose curve; further: nearly all actives have a fitted effect of over 50% in size). The method in brief: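 Luminescent ATP content (CellTiter-Glo, 30 min, room temperature) served as the viability measure in HRE-bla ME-180 cells exposed to compounds for 17 hrs in low-serum medium (0.5% dialyzed FBS).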
Assay [3] is described as follows: qHTS assay to identify small molecule agonists of H2AX (AID 1224845; active means well fitted activation curve with a large enough effect in the signal ratio in the repeat runs, not every such curve was filed as active; the % refers to the signal ratio). The method in brief:
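Wild-type CHO-K1 cells, plated overnight, exposed 3hr at 37C to 15 concentrations (0.76% DMSO final). Lysed, then HTRF anti-pH2AX (S139) cryptate and anti-H2AX-d2 antibodies, 24 hr room temperature; 665/620 nm emission read.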

A short description of assay [4]: qHTS assay to identify small molecule agonists of the hypoxia (HIF-1) signaling pathway (AID 1224846; active means well fitted activation curve with a large enough effect in the signal ratio in the repeat runs, not every such curve was filed as active; the % refers to the signal ratio). The method in brief: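 Measured by blue/green FRET after loading CCF4-AM: beta-lactamase expressed from a hypoxia response element in ME-180 cells. Test agents were delivered in DMSO and left 17 hrs; cells had been plated 5 hrs earlier in low-serum (0.5% dialyzed FBS) medium.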

A short description of assay [5]: qHTS assay to identify small molecule agonists of H2AX - cell viability counter screen (AID 1224847; calls by dose curve; further: top concentration of the series differs between compounds; nearly all actives have a fitted effect of over 30% in size). The method in brief: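 CHO-K1 wt, 1000 cells/well, o/n 37C; cpds 15 conc, 3 h 37C, 0.76% DMSO; CellTiter-Glo, 30 min RT, luminescence.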
Assay [6] in a line: qHTS RealTime-Glo MT Cell Viability Assay in HepG2 cells - 24 hour (AID 1224867). Further: nearly all actives have a fitted effect of over 50% in size. The method in brief: (§1)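 HepG2 cells (600/well) were dispensed with RealTime-Glo reagents, incubated 5 h at 37 °C, then treated with compounds in DMSO for up to 40 h. Nonlytic NanoLuc luminescence reflecting viable cells was read at each stated time point.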
Assay [7] can be described thus: qHTS RealTime-Glo MT Cell Viability Assay in HEK293 cells - 32 hour (AID 1224868). Further: top concentration of the series differs between compounds; nearly all actives have a fitted effect of over 50% in size. The method in brief:
(§2)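 HEK293 cells seeded with NanoLuc/prosubstrate reagent, rested 5 h at 37 C, then dosed and kept at 37 C up to 40 h. Nonlytic real-time luminescence from viable cells read at 0, 8, 16, 24, 32 and 40 h.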

Assay [8] can be described thus: A CellTox Green Cytotoxicity Assay to monitor cytotoxicity in HEK293 cells - 0 hour (AID 1224869). Further: nearly all actives have a fitted effect of over 50% in size. Further: potency means the concentration at half of the fitted maximal effect. The method in brief: (§3)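 Each value comes from one timepoint of a single continuous run in which HEK293 cells with CellTox Green were exposed to compound for up to 40 h at 37 C, dye fluorescence rising with cell death.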
A short description of assay [9]: qHTS RealTime-Glo MT Cell Viability Assay in HepG2 cells - 40 hour (AID 1224870). Further: nearly all actives have a fitted effect of over 50% in size. The method in brief:
(§4)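 HepG2 cells (600/well) mixed with RealTime-Glo MT reagent, settled 5 h at 37 C/5% CO2 before compound addition. Nonlytic NanoLuc luminescence from viable-cell prosubstrate reduction read repeatedly during 40 h treatment at 37 C.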

Assay [10] can be described thus: A CellTox Green Cytotoxicity Assay to monitor cytotoxicity in HEK293 cells - 40 hour (AID 1224871). Further: nearly all actives have a fitted effect of over 45% in size. Further: potency means the concentration at half of the fitted maximal effect. The method in brief:
as §3

Assay [11] can be described thus: qHTS RealTime-Glo MT Cell Viability Assay in HEK293 cells - 16 hour (AID 1224872). The method in brief:
as §2

Assay [12] can be described thus: qHTS RealTime-Glo MT Cell Viability Assay in HepG2 cells - 8 hour (AID 1224873). Further: nearly all actives have a fitted effect of over 55% in size. The method in brief: as §4
Assay [13] can be described thus: qHTS RealTime-Glo MT Cell Viability Assay in HEK293 cells - 40 hour (AID 1224874). Further: nearly all actives have a fitted effect of over 50% in size. As to conditions: RealTime-Glo luminescence; max response: stronger effect = lower value. The method in brief:
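qHTS format; HEK293 cells with NanoLuc/prosubstrate reagent, 37 C/5% CO2 for 5 h pre-dosing; compounds 23 nL in DMSO; luminescence at each time point reflects viable cells.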

The nature of assay [14]: A CellTox Green Cytotoxicity Assay to monitor cytotoxicity in HEK293 cells - 24 hour (AID 1224875). Further: nearly all actives have a fitted effect of over 45% in size. The method in brief: as §3
Assay [15] can be described thus: qHTS RealTime-Glo MT Cell Viability Assay in HepG2 cells - 32 hour (AID 1224877). Further: nearly all actives have a fitted effect of over 55% in size. The method in brief:
as §1

A short description of assay [16]: A CellTox Green Cytotoxicity Assay to monitor cytotoxicity in HepG2 cells - 24 hour (AID 1224878). Further: nearly all actives have a fitted effect of over 45% in size. Further: potency means the concentration at half of the fitted maximal effect. The method in brief: (§5)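 Continuous culture of HepG2 cells with a membrane-impermeant DNA dye; rising fluorescence marks dead cells. Compound exposure lasted up to 40 h at 37 C, with reads every 8 h from 0 h.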
Assay [17] in a line: A CellTox Green Cytotoxicity Assay to monitor cytotoxicity in HepG2 cells - 40 hour (AID 1224879). Further: nearly all actives have a fitted effect of over 40% in size. Further: potency means the concentration at half of the fitted maximal effect. The method in brief:
as §5

A short description of assay [18]: qHTS assay to identify small molecule antagonists of the estrogen related receptor (ERR) signaling pathway from Tox21 library (AID 1224848). Further: nearly all actives have a fitted effect of over 50% in size. The method in brief:
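ERR reporter cell line (from NTP) seeded 2,000 cells/well, rested 6 h at 37 C/5% CO2, then pin-dosed with compounds in DMSO. After 18 h at 37 C, ONE-Glo added; luminescence read after 30 min at room temperature.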

Assay [19] can be described thus: qHTS assay to identify small molecule agonists of the estrogen related receptor (ERR) signaling pathway from Tox21 library (AID 1224849; calls by dose curve; further: nearly all actives have a fitted effect of over 15% in size). The conditions noted are these: ERR reporter cell line, ONE-Glo luciferase, 18 h. The method in brief:
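We plated ERR reporter cells, waited 6 h, added compounds in DMSO by pin tool and incubated them 18 h at 37 C. ONE-Glo was then added and luminescence read after 30 min.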

Assay [20] can be described thus: A CellTox Green Cytotoxicity Assay to monitor cytotoxicity in HepG2 cells - 16 hour (AID 1224876). Further: nearly all actives have a fitted effect of over 45% in size. The method in brief: as §5
On the % scale 0 is the no-effect control and ±100 the full control effect.

Sequence of Thyrotropin receptor (Homo sapiens) (P16473 whole entry, looked up): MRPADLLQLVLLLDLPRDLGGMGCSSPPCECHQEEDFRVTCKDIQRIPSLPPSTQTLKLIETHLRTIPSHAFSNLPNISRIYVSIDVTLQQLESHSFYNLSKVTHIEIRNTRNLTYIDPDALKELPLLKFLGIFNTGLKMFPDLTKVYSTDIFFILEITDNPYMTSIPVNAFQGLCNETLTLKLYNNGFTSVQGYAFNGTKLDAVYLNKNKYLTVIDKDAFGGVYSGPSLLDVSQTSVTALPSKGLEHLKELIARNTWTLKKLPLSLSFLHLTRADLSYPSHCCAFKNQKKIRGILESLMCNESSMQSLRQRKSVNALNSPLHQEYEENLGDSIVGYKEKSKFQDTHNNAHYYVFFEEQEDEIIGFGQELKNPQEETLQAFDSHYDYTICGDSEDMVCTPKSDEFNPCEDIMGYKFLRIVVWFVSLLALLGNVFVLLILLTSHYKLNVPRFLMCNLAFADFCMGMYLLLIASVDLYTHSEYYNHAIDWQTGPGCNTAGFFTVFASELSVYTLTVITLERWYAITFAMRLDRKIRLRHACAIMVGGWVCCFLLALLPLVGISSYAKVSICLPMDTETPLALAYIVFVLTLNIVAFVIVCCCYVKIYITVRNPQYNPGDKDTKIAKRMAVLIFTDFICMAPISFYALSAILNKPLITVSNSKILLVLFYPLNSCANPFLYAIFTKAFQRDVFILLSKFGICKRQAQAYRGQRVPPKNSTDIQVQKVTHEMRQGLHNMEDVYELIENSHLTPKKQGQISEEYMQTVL

With `C[C@]12C=CC(=O)C=C1CC[C@@H]1[C@@H]2C(=O)C[C@@]2(C)[C@H]1CC[C@]2(O)C(=O)CO`, the Potency result in assay [1], in assay [2], in assay [3], in assay [5], in assay [7] and in assay [8] was “inactive” in each case. Also, the Potency result in assay [10], in [11], in assay [14], in assay [16] and in [17] was “inactive” throughout. For the same molecule, the molecule was called inactive in assay [4], in [6], in [9], in assay [12] and in assay [15]. Further, the max response in [13] was -10.3% (inactive) and 0.237% (inactive) and 8.61% (inactive).
Regarding `Cc1cccc2ccccc12`, the Potency result in assay [1], in [2], in [3], in [18], in assay [7] and in [8] was “inactive” each time. Further, the Potency entry in [10], in [11], in assay [14], in assay [16] and in [17] was “inactive” each time. The result in assay [4], in [6], in assay [9], in assay [12] and in [15] was inactive. Besides, in assay [19] (at 92.4 µM (top of the series)), the activity change, positive = activation was -5.59% (inactive) and 0.133% (inactive). The max response in assay [13] is 3.52% (inactive) and 3.07% (inactive).
`C=CC(=O)NC(C)(C)CS(=O)(=O)O`: the Potency result in assay [1], in assay [2], in [3], in assay [5], in assay [7] and in assay [11] was “inactive” throughout. The call in assay [4], in [6], in assay [9], in assay [12] and in assay [15] was inactive. For the same molecule, the Potency result is “inactive and 43.6 µM (active)” in assay [8]; “inactive and 43.6 µM (active)” in [10]; “inactive and 24.5 µM (active)” in assay [16]; “inactive and 43.6 µM (active)” in assay [17]. Moreover, in assay [13], the max response was -2.52% (inactive) and 4.35% (inactive) and 4.55% (inactive).
`NC(=O)c1ccc([N+](=O)[O-])cc1Cl`: the Potency entry in assay [1], in assay [2], in assay [3], in assay [7], in assay [8] and in [10] was “inactive” in each case. The Potency result in assay [11], in [14], in assay [16] and in assay [17] was “inactive” throughout. For the same molecule, the outcome in assay [4], in assay [6], in assay [9], in [12] and in assay [15] was inactive. Also, the max response in assay [13] was -1.29% (inactive) and 1.15% (inactive).
For `CCCCNC(=O)NS(=O)(=O)c1ccc(N)cc1`, the Potency result in [1], in assay [2], in [3], in assay [18], in assay [7] and in [8] was “inactive” in each case. For the same molecule, the Potency result in assay [10], in assay [11], in assay [14], in assay [20] and in [17] was “inactive” in each case. Also, the outcome in assay [4], in assay [6], in assay [9], in [12] and in [15] was inactive. Moreover, the figures for the activity change, positive = activation in [19] (at 42.5 µM (top of the series)) and in [19] (at 92.4 µM (top of the series)) were -4% (inactive) and 2.9% (inactive), respectively. Further, in assay [13], the max response was 3.02% (inactive) and 10% (inactive).
In the case of `CC1(C)O[C@@H]2[C@@H](CO[C@@]3(COS(N)(=O)=O)OC(C)(C)O[C@@H]23)O1`, the Potency entry in assay [1], in [2], in assay [3], in assay [18], in assay [7] and in assay [8] was “inactive” in each case. Moreover, the Potency entry in assay [10], in assay [11], in assay [14], in assay [20], in [16] and in assay [17] was “inactive” throughout. The call in assay [4], in assay [6], in assay [9], in [12] and in assay [15] was inactive. In addition, the activity change, positive = activation in assay [19] (at 42.5 µM (top of the series)) was 1.2% (inactive); in [19] (at 92.4 µM (top of the series)), -14.9% (inactive). For the same molecule, the max response in assay [13] is -1.97% (inactive).
